Screens as filed in PubChem BioAssay.
DAGLB inhibitor: DAGLB lipase inhibitors, primary screen, biochemical, fluorescence, HTS. AID 504411, 2011. inhibition, % at 5.17 µM. 340,000 compounds, 0.059% hits. HEK293T DAGLB membrane lysate, EnzChek fluorogenic substrate. Diacylglycerol lipase-beta (Homo sapiens), Q8NCG7; in the data active = inhibition above about 34%;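 also: 0% = enzyme with vehicle and 100% = wells lacking enzyme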
Target sequence (Q8NCG7 whole entry, looked up): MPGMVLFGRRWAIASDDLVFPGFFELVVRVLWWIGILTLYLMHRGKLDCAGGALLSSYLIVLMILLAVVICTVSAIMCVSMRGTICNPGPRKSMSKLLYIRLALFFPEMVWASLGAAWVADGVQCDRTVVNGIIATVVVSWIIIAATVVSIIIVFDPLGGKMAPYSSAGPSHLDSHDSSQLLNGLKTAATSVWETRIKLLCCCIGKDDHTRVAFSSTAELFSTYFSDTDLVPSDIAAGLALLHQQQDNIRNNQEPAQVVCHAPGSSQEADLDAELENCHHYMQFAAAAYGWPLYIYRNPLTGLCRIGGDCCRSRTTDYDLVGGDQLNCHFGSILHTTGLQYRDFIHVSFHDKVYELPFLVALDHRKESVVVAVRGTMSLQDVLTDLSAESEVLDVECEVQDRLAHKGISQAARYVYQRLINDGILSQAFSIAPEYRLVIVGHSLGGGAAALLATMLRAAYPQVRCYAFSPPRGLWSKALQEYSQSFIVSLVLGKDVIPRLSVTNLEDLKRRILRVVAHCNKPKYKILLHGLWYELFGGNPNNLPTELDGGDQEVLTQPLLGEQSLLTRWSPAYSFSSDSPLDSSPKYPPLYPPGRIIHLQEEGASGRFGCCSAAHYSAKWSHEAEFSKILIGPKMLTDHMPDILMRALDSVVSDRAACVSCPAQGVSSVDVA
MsrA inhibitor: bovine MsrA enzyme inhibitors, primary screen, biochemical, absorbance, HTS; 360,000 compounds, 0.75% hits; Methionine sulfoxide reductase A (Bos taurus); inhibition, % at 15.5 µM; purified bovine MsrA, absorbance read-out; in the data active = inhibition above about 4.5%;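 also: 0% = vehicle wells with enzyme and 100% = reference inhibitor wells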
rCAG binder: binders of r(CAG) RNA repeats, primary screen, biochemical, fluorescence; r(CAG) RNA repeat, TO-PRO-1 dye displacement fluorescence; inhibition, % at 3 µM; 370,000 compounds, 1.3% hits; AID 651821, 2012;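 active = inhibition above the plate cutoff, the mean of all test compounds on that plate plus 3 SD, cut at about 35% in these data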;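 also: 0% = DMSO alone and 100% = 100 µM mitoxantrone as full dye displacement; higher means more dye released from RNA so lower well fluorescence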
bovine MsrA act: bovine MsrA enzyme activators, primary screen, biochemical, absorbance, HTS. purified bovine MsrA, absorbance read-out. activation, % at 10.6 µM. 360,000 compounds, 0.3% hits; in the data active = activation above about 7.5%;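 also: 0% = vehicle and 100% = reference activator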
Pemphigus Ab inh: inhibitors of pemphigus antibody binding to DSG3, primary screen, biochemical, bead-based, flow cytometry, scFv-GFP. AID 588358, 2011. Desmoglein-3 (Homo sapiens), P32926. binding (percent of control), % at 10 µM. DSG3-coupled beads, scFv-anti-DSG3-GFP binding; hits give low values. 310,000 compounds, 0.48% hits;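 active = binding more than 3 SD below its plate's average and above zero; inconclusive = below that plate limit but binding exactly zero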;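 also: hits lower antibody fragment binding to DSG3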
NadD block: inhibitors of S. aureus NadD, primary screen, biochemical, colorimetric, uHTS | Nicotinate-nucleotide adenylyltransferase NadD (Staphylococcus aureus N315) | purified NadD enzyme, colorimetric absorbance read-out | inhibition, % at 20 µM | 360,000 compounds, 0.78% hits | AID 602399, 2012; in the data active = inhibition above about 26%
rCAG bind conf: small molecules binding CAG repeat RNA – biochemical, fluorescence, confirmation; r(CAG) RNA repeat, TO-PRO-1 dye displacement fluorescence; inhibition, % at 3 µM; AID 652065, 2013; 4,300 compounds, 70% hits; shares compounds with rCAG binder;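 active = inhibition above a per-plate cutoff, the mean inhibition of sample wells plus 3 SD, cut at about 35% in these data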;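 also: loss of TO-PRO-1 fluorescence as compound displaces dye from 1x1 AA loop RNA; 0% = DMSO only wells and 100% = 100 µM mitoxantrone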
dCAG dye counter: displacement of TO-PRO-1 from CAG DNA duplex, counter-screen for rCAG RNA repeat binder project, biochemical, fluorescence, TO-PRO-1 dye, d(CAG) DNA oligo; d(CAG) DNA oligo TO-PRO-1 dye displacement; 4,300 compounds, 94% hits; inhibition, % at 3 µM; shares compounds with rCAG binder;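 active = inhibition above its plate's cutoff, the mean test-well inhibition plus 3 SD, cut at about 4.8% in these data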;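 also: 0% = DNA dye mix with DMSO and 100% = 100 µM mitoxantrone; hits displace the dye from DNA and so lower well fluorescence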
An asterisk follows results filed as active; ? = inconclusive; . = no result given. Hits are enriched below; roughly 3.2% of the tested compounds scored in any of these assays.

SMILES | DAGLB inhibitor | MsrA inhibitor | rCAG binder | bovine MsrA act | Pemphigus Ab inh | NadD block | rCAG bind conf | dCAG dye counter
CCC/C(C)=N/NC(=O)c1ccccc1O | -5 | 0 | 1 | -3 | 104 | -2 | . | .
C/C(=N/N=C1/NC(=O)CC(C(=O)O)S1)c1ccccc1 (stereo unspecified) | -8 | 1 | 2 | 3 | 100 | 0 | . | .
CCC1=NN2C(=N)/C(=C\c3ccc(OCCOc4ccccc4)c(OC)c3)C(=O)N=C2S1 | . | 1 | 8 | . | . | . | . | .
CCOc1cc(/C=C\c2nc(O)c([N+](=O)[O-])c(=O)[nH]2)ccc1OC(C)C | 1 | 1 | 7 | -4 | 96 | -5 | . | .
NC(=O)c1sc2nc(-c3ccco3)ccc2c1N | 6 | 4 | 16 | -5 | 110 | 14 | . | .
N#C/C(=N\Nc1ccc(S(=O)(=O)N2CCCCCC2)cc1)C(N)=S | 16 | 2 | 45* | -7 | 100 | 11 | 44* | 14*
COc1cc(NS(=O)(=O)c2ccc(NC(=O)COc3ccc(C)cc3)cc2)nc(OC)n1 | 4 | 0 | 38* | -3 | 104 | 0 | 27 | 10*
COc1ccc2c(c1)c(=O)oc1cc(OC(C(=O)O)c3ccccc3)ccc12 (stereo unspecified) | 5 | 2 | 52* | -1 | ? | -1 | 41* | 10*
CCOc1ccc(-c2ccc(NS(=O)(=O)c3cc([N+](=O)[O-])c(C)c([N+](=O)[O-])c3)cc2)nn1 | 12 | 0 | 68* | 0 | 126 | 12 | 44* | 14*
CC1Oc2ccc(C#N)cc2N(Cc2cccc(F)c2)C1=O (stereo unspecified) | . | 1 | 2 | 0 | . | -4 | . | .
CCCC[C@H]1C2CC(OC(=O)Nc3cccc(Br)c3)C(C2)[C@H]2CCCCN21 (stereo partly specified) | . | . | 5 | . | . | . | . | .
COC(=O)c1ccc(Cn2ccc3ccc(-c4ccc5ccn(Cc6ccc(OC)cc6)c5c4)cc32)cc1 | . | . | 23 | . | . | . | . | .
C[C@H](O)[C@@H]1C(=O)N2CCc3c([nH]c4c(-c5ccc6c(c5)OCO6)cccc34)[C@@H]2C[C@@H]1N(C)C(=O)OCc1ccccc1 | . | . | 16 | . | . | . | . | .
CC(NC(=O)COC(=O)c1cc(NS(=O)(=O)c2ccc(Cl)c([N+](=O)[O-])c2)ccc1O)C1CC2CCC1C2 (stereo unspecified) | 5 | 0 | 44* | -3 | 98 | 25 | 58* | 22*
CN1c2ccc(C#CC3CC3)cc2[C@@H]2[C@@H](CCN2C(=O)C2CCOCC2)[C@H]1CO | . | . | 10 | . | . | . | . | .
CN(Cc1cnc2nc(N)nc(N)c2n1)c1ccc(C(=O)NC(CCC(=O)O)C(=O)O)c2ccccc12 (stereo unspecified) | -1 | 2 | 9 | -10 | 110 | 4 | . | .
Oc1ccc(/C=C/c2ccc3cccc(O)c3n2)cc1Br | -1 | 1 | 50* | -2 | 97 | 15 | 29 | 14*
O=C(Nc1nc2c(Cl)cccc2s1)C1CC1 | -2 | 0 | 7 | -3 | 110 | -1 | . | .
COC(=O)[C@]12C[C@H](CC(=O)NCc3cccc(C(F)(F)F)c3)C(=O)N(Cc3ccccc3)C1=C[C@H](C(C)(C)C)O[C@@H]2C | . | 0 | 3 | . | . | . | . | .
Cc1c(CCC(=O)O)c(=O)oc2cc(OCc3cccc(Cl)c3)ccc12 | 0 | 1 | 38* | -9 | 84 | 6 | 36* | 9.1*
Cc1cc(C)c(S(=O)(=O)Nc2nnc(C3CCCCC3)s2)c(C)c1 | 11 | -1 | 72* | -3 | 100 | 9 | 59* | 25*
Cc1cc(NS(=O)(=O)c2ccc(NC(=S)NC(=O)c3ccc(Br)cc3)cc2)no1 | 8 | 1 | 57* | -4 | 112 | 7 | 47* | 16*
COc1ccc(OC)c(-c2cc(C(=O)Nc3sc4c(c3C#N)CCC(C)C4)c3ccccc3n2)c1 (stereo unspecified) | -1 | 0 | 5 | -9 | 97 | 15 | . | .
O=C(N/N=C/c1cccc([N+](=O)[O-])c1)c1cc2c(ccc3ccccc32)o1 | -3 | -1 | 4 | 0 | 104 | 6 | . | .
Cc1ccc(S(=O)(=O)Nc2cc(C(=O)Nc3cc(C)cc(C)c3)ccc2Cl)cc1 | 1 | -1 | 36* | -3 | . | 1 | 42* | 9.8*
SMILES | DAGLB inhibitor | MsrA inhibitor | rCAG binder | bovine MsrA act | Pemphigus Ab inh | NadD block | rCAG bind conf | dCAG dye counter
Cc1ccccc1C(=O)NNC(=S)Nc1cccc(C(F)(F)F)c1 | 3 | 1 | 17 | 3 | 79 | 2 | . | .
CN(C)S(=O)(=O)c1ccc(C(=O)Nc2cc3c(cc2C(=O)O)OCCCO3)cc1 | -2 | 1 | 59* | -7 | 107 | -12 | 29 | 5.1*
CCc1cc(C(=O)Cc2ccc(F)cc2)c(O)cc1O | -4 | 3 | 4 | -4 | 94 | -7 | . | .
Cc1cc(C)c(S(=O)(=O)Nc2nnc(CC(C)C)s2)c(C)c1 | 6 | 0 | 49* | 1 | 111 | 4 | 33 | 8.4*
Cc1ccc(S(=O)(=O)N2[C@@H](c3ccc(Br)cc3)C(C(=O)O)=CC[C@H]2c2cccs2)cc1 | 7 | 0 | 74* | -8 | 94 | 3 | 66* | 29*
CC(=O)O[C@@H]1[C@@H](OC(C)=O)[C@H](n2ccc3cc([N+](=O)[O-])ccc32)OC[C@@H]1OC(C)=O | -1 | 2 | -2 | -8 | 100 | -5 | . | .
COc1ccc(S(=O)(=O)NNC(=O)c2cc3cc4ccccc4nc3s2)cc1 | -1 | 2 | 35* | -7 | 102 | 5 | 23 | 6.4*
O=c1[nH]c2cc(Br)c(Br)nc2[nH]1 | . | . | 3 | . | . | . | . | .
O=C(O)CN1C(=O)/C(=C\c2cccc(OCc3ccccc3F)c2)SC1=S | 14 | 1 | 84* | -4 | 97 | 0 | 75* | 37*
CCN(CC)S(=O)(=O)c1cccc(C(=O)N/N=C/c2ccc(O)c(O)c2O)c1 | 6 | 4 | 53* | -8 | . | 5 | 55* | 24*
O=C(CSc1nc2sc3c(c2c(=O)n1-c1ccc(Cl)cc1)CCC3)Nc1ccc(C(=O)O)cc1 | . | . | 58* | . | . | . | 52* | 22*
NC(c1ccccc1)c1csc(NC(=O)Nc2ccc(OC(F)(F)F)cc2)n1 (stereo unspecified) | . | 1 | 41* | -2 | . | 17 | 35* | 13*
Cc1cc(C)nc(NS(=O)(=O)c2ccc(NC(=O)C3(c4ccc([N+](=O)[O-])cc4)CCCC3)cc2)n1 | 5 | 0 | 40* | -5 | 101 | 17 | 34 | 9.0*
